A selection: hits, their analogues and other compounds. The true share with any hit is near 11%.
FLuc inh: Photinus pyralis luciferase inhibition; P08659; purified P. pyralis luciferase, luminescence, biochemical; Potency, µM (top dose mostly 115 µM), actives largely listed as inhibitors; 2.5% of 76,000 active; AID 1347043; note: nearly all actives have a fitted effect of over 65% in size
Target sequence (P08659 whole entry, looked up): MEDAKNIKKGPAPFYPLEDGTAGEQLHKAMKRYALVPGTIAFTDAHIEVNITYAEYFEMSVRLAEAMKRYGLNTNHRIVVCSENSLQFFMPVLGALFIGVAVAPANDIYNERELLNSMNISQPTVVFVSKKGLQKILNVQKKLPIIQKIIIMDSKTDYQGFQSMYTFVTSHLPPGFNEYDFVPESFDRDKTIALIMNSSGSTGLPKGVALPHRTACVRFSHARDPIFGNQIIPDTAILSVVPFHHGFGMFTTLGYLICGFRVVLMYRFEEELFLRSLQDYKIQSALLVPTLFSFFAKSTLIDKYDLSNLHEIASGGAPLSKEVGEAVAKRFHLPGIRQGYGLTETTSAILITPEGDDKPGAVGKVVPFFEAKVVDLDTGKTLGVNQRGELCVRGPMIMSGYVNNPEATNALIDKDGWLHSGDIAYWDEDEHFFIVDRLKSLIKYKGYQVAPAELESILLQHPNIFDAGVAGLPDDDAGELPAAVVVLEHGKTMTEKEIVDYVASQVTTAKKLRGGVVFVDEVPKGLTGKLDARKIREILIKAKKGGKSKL
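Inhibitors were tested against purified firefly luciferase in a biochemical, low-substrate format (both substrates at 10uM) and luminescence measured with a CCD imager.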
NIH3T3 tox: NIH 3T3 cell cytotoxicity | NIH 3T3 viability, CellTiter-Glo ATP luminescence, 48-72 h | Potency, µM (titrated, usually from 96.7 µM), inactives show at the highest dose activity change, negative = cytotoxicity, usual class: inhibitors | 4.3% of 94,000 active; note: nearly all actives have a fitted effect of over 55% in size
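Cytotoxicity was measured by CellTiter-Glo ATP luminescence after 48 or 72 h compound exposure at 37 °C. Mouse NIH 3T3 fibroblasts were seeded at 400 cells/well and dosed by 23 nL pin transfer.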
hNpr1 antagonist: antagonists of human natriuretic peptide receptor Npr1. Potency, µM (highest dose often 46.3 µM), for the others: at the top dose activity change, negative = inhibition, actives largely listed as inhibitors. 1.6% of 76,000 active. HEK293 hNpr1 GloSensor cGMP, ANP-stimulated luminescence. AID 1347048; calls by dose curve; note: nearly all actives have a fitted effect of over 60% in size
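Compound pre-incubated 30 min at room temperature on GloSensor-loaded HEK293 cells stably carrying hNpr1 and the pGS-40F cGMP biosensor. Stimulation uses hNppA at 0.1 nM final; luminescence is taken at baseline and 20 min post-agonist.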
HEK cytotox: cytotoxic compounds in HEK 293 cells; HEK 293 viability, ATP luminescence (CellTiter-Glo), 48-72 h; Potency, µM (titrated, usually from 115 µM), for the others: at the top dose activity change, negative = cytotoxicity, hits mostly inhibitors; 6.6% of 94,000 active; note: nearly all actives have a fitted effect of over 60% in size
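qHTS cytotoxicity; HEK 293, 250 cells/well; compound pinned; 48 or 72 hr, 37 degree Celsius, 5% CO2, 95% humidity; CellTiter-Glo, 10 min RT; luminescence (ATP).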
* hit, by the source's call; i = inactive; ? = inconclusive; . = not tested or not shown; [ ] = dose if it differs, or a comment. Unless noted, calls come from the whole dose curve; as a rule, active = well fitted curve in the direction sought with a large enough effect; inconclusive = small, poorly fitted or top-dose-only effect, or another doubt; inactive = no such curve, though single readings can be large; an effect the other way counts as inactive or inconclusive. % is set by controls: 0 for no effect and ±100 for the full control effect; potency is the fitted concentration of half-maximal effect.

SMILES	FLuc inh	NIH3T3 tox	hNpr1 antagonist	HEK cytotox
Cc1c(F)cccc1NC(=O)N1CCCC(c2noc(COc3ccccc3F)n2)C1 (stereo not drawn)	14µM*	?	?	?
COC(=O)[C@@H]1Cc2ncn(Cc3ccc(Cl)cc3)c2CN1CCCc1ccccc1	i	-95%[138 µM]	?	25µM*
CC1=C[C@@H](CNC(=O)c2cncnc2)[C@H](C(C)C)C[C@H]1Cc1nnc(-c2ccncc2)o1	i	?	-19%[70.6 µM]	79µM*
O=C(C[C@@H]1CCNC[C@@H]1Cc1cc(CC2CCCCC2)on1)N1CCC(Cc2ccccc2)CC1	i	25µM*	-2%	?
COc1c[nH]c(CN2CCCC(CCc3ccccc3C)C2)cc1=O (stereo not drawn)	i	-11%	0%	-26%
Cn1cnc(S(=O)(=O)N2CCC3(CC2)N(Cc2cccc(F)c2)C(=O)CS3=O)c1 (stereo not drawn)	i	-12%	11%	-11%
COc1ccc(-c2cn3c(n2)CO[C@@H](CNC(C)=O)C3)cc1	45µM*	i	1%[70.6 µM]	i
O=C(c1cc2cc(F)ccc2[nH]1)N1CCC(CO)(CCCc2ccccc2)CC1	i	?	-15%	?
O=C(NCCc1ccccc1)c1cc2n(n1)CC(c1ccc3c(c1)OCO3)OC2 (stereo not drawn)	i	?	?	?
COc1cccc(C(=O)Nc2ccc3c(c2)CN(Cc2cccc(OC)c2OC)C(=O)C(C)O3)c1 (stereo not drawn)	i	35µM*	-19%	28µM*
COc1cccc(-c2cc3c(=O)n(CCNC(=O)Cc4ccc(F)cc4)ccn3n2)c1	7.9µM*	-10%	?	-10%
CC(NC(=O)C1CCN(C(=O)c2ncn3c2COC(c2ccc(F)cc2)C3)CC1)c1ccccc1 (stereo not drawn)	?	-28%	1%	?
CN(C)c1cccc(C(=O)NCC2CCN(c3cc(-c4ccc(Cl)cc4)[nH]n3)CC2)c1	?	40µM*	-27%	?
CN1CCCC2(Cc3ccccc3CN(C(=O)c3ccccc3)C2)C1 (stereo not drawn)	.	-14%	.	-13%
Cc1cc(=O)oc2cc(OCC(=O)NC3CCCc4c3[nH]c3ccccc43)ccc12 (stereo not drawn)	i	?	-14%	?
Cc1ccc(NC(=O)Cn2c(-c3ccccc3)nc(C)c(CCO)c2=O)cc1Cl	i	28µM*	-15%	?
CCC(=O)N1Cc2ccccc2CC2(CCN(Cc3ccc(NC(C)=O)cc3)C2)C1 (stereo not drawn)	.	3%	.	-7%
Cc1ccc(C(=O)N[C@H]2C[C@@H](c3nc(-c4ccc5c(c4)OCO5)no3)N(C)C2)cc1	i	79µM*	-1%[70.6 µM]	?
N#Cc1cccc(CN2CCc3nc(C(=O)NCC4CC4)oc3CC2)c1	i	?	-24%[70.6 µM]	?
CN1C[C@H](NCC2CC2)CCC[C@@H](C(=O)NCc2cc(F)cc(F)c2)CC1=O	i	i	-2%[70.6 µM]	i
CC(=O)NC1CC(c2cc(NCCCOC3CCN(C)CC3)ncn2)C1 (stereo not drawn)	i	-16%	0%	-5%
CC1(C)[C@H](Cc2cc(COc3ccccc3)on2)C[C@@H]1NC(=O)c1ccnc(Cl)c1	i	4%[174 µM]	2%[70.6 µM]	i
COc1ccc(CN2CCCCC23Cc2ccccc2CNC3=O)cc1 (stereo not drawn)	.	i	.	-11%
COC(=O)c1ccc2nc(C[C@@H]3C[C@@H](C(C)C)[C@H](CNC4CCCCC4)C=C3C)[nH]c2c1	i	18µM*	-9%	?
CCOCC1(C)COc2ccc(C(=O)Nc3cccc(Cl)c3)cc2N1 (stereo not drawn)	20µM*	40µM*	?	63µM*
SMILES	FLuc inh	NIH3T3 tox	hNpr1 antagonist	HEK cytotox
COc1cccc(CN2CCCCCCNC(=O)CC2c2ccccc2)c1OC (stereo not drawn)	i	40µM*	1%	45µM*
COC(=O)[C@@H]1Cc2ncn(Cc3ccc(Cl)cc3)c2CN1Cc1ccc(CO)o1	i	?	-8%[70.6 µM]	?
c1ccc(CN2CCNc3cc(Nc4ccc(N5CCOCC5)cc4)ncc3C2)cc1	i	?	-11%[70.6 µM]	89µM*
COc1ccccc1-c1cccc(CN2CCCC(C(=O)NC(C)C)C2)c1 (stereo not drawn)	.	40µM*	.	?
COc1cccc(-c2ccc(CN3CCCC(N[S+](=O)([O-])c4cccs4)C3)cc2)c1 (stereo not drawn)	.	32µM*	.	13µM*
Cc1nn(-c2ccc(F)cc2)c(Oc2ccccc2F)c1CCC(=O)N(C)C(C)C	i	?	-16%	35µM*
O=c1c2nc(-c3cccc(O)c3)ccc2ncn1C1CC1	?	63µM*	1%[70.6 µM]	-28%[230 µM]
CC(C)NC(=O)N1CCC(Oc2ccccc2-c2nc(-c3ccccc3)no2)C1 (stereo not drawn)	?	?	13%	?
CNC(=O)N1CCC(OC2CCN(Cc3ccccc3)CC2)CC1	i	-13%	0%	6%
O=C1Nc2ccccc2CC12CCCCN2Cc1ccc(F)cc1 (stereo not drawn)	i	?	-2%[70.6 µM]	79µM*
O=C(c1ccc[nH]1)N1CCN(C(=O)c2nnn3c2COC(c2ccc(Cl)cc2)C3)CC1 (stereo not drawn)	i	-11%	-2%	-19%
CN1CCC(N2CCC(O)(c3csc(CN4CCc5ccccc5C4)n3)CC2)CC1	i	56µM*	4%[70.6 µM]	40µM*
COc1ccccc1-c1cccc(CN2CCC(NC(=O)Cc3ccc(C(F)(F)F)cc3)CC2)c1	.	11µM*	.	11µM*
O=C(c1ccc(F)c(F)c1)N1C[C@@H](CO)[C@H](c2ccncc2)C1	i	-19%	0%	-6%
COc1ccccc1-c1cccc(C(=O)N2CCC[C@H]2C(=O)NCc2ccccc2)c1	.	-32%	.	?
CCc1[nH]c2c(CNC(=O)c3cnc(C)nc3)cc(C)cc2c1C	i	?	1%	-29%
CN1c2cc(C(=O)N3CCN(c4ccc(F)cc4)CC3)ccc2C(=O)N2CCCCCC21 (stereo not drawn)	i	?	-13%	45µM*
CCc1noc([C@@H]2CC(F)(F)CN2C(=O)CCn2nc(C)cc2C)n1	i	-11%	0%	?
CNC(=O)[C@@H](Cc1ccccc1)N1CCC[C@H]1C(=O)NCc1ccccn1	i	-16%[174 µM]	-3%[70.6 µM]	-7%[172 µM]
NC(=O)Cc1c[nH]c2ncc(-c3cccc(C(F)(F)F)c3)cc12	i	32µM*	-27%[70.6 µM]	?
O=C(NC1CCN(c2cc(-c3ccc(F)cc3)[nH]n2)CC1)c1ccc2[nH]ccc2c1	i	25µM*	-16%	?
O=C(Nc1ccccc1Cl)N1CCC(n2cc(C3CCCC3)nn2)CC1	i	-26%	0%	?
N#Cc1cccc(C(=O)N2CCC3(CC2)NC(=O)N(Cc2ccc(Cl)cc2)C3=O)c1	i	?	?	?

Compound activity as filed in PubChem.
